# Rows were chosen to be rich in hits. Some 11% of all compounds tested hit in one or more screens of this group.
# PNC inhibitor: blocks assembly of the perinucleolar compartment; PC3M PTB-GFP, PNC prevalence imaging, 16 h; hits give low values; activity change (PNC), negative = inhibition, % at 10 µM; hit rate 3.1% among 140,000;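 active = readout at or below -70, meaning at least 70% loss of cells showing the perinucleolar compartment, a nuclear body marking cancer cells; inconclusive = readout between -30 and a set limit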;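 note: plate controls were DMSO wells for no effect and camptothecin positive control wells for full effect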
#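 Read-out is percentage of cells bearing a perinucleolar compartment, from automated 20x imaging of fixed, Hoechst-stained PC3M PTB-GFP cells. Cells were seeded 4 h, then exposed 16 h to compound (23 nl of library stock) in duplicate plates.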
# HTT ATP protect: protects HTT-Q103 PC12 cells, measured by ATP | Potency, µM (doses to about 56.4 µM), inactives show cytoprotection (ATP increase), usual class: activators | hit rate 0.14% among 230,000 | AID 1471 | PC12 HTT-Q103 induced, cytoprotection, ATP luminescence, 40 h; note: potency is the fitted concentration of half-maximal effect; % of control where 0% means no effect; nearly all actives have a fitted effect of over 45% in size
#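 Compounds were screened for protection of PC12 cells against cell death after tebufenozide induction (100 nM final) of mutant Huntingtin exon 1 (Q103) fused to GFP.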
# HPGD block: inhibitors of human 15-hydroxyprostaglandin dehydrogenase (HPGD) | P15428 | hit rate 4.3% among 150,000 | AID 894 | Potency, µM, inactives show at the top dose activity change, negative = inhibition, usual class: inhibitors | purified HPGD, NADH fluorescence kinetic, PGE2 substrate; active = well fitted inhibition curve with a large enough effect, not every such curve was filed as active; inconclusive = small, poorly fitted or top-dose-only effect, or another doubt; inactive = no such curve, though single readings can be large or run the other way; note: potency is the fitted concentration of half-maximal effect; % is set by controls: 0 for no effect and ±100 for the full control effect
# Target sequence (P15428 whole entry, looked up): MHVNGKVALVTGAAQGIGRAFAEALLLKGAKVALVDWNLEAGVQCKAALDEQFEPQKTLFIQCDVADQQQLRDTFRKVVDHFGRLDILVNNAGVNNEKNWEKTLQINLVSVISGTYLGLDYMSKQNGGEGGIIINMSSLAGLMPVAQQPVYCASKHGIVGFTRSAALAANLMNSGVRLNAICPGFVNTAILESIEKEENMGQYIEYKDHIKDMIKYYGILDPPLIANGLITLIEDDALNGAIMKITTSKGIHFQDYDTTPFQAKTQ
#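 NADH formation kinetics: reaction with 30 uM PGE2 and 1 mM NAD+ (final), 20 nM enzyme, Tris-HCl pH 8 with Tween 20, after 15 min compound preincubation at room temperature. Fluorescence change, last versus first of five reads.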
# CBFb-RUNX1 inh: CBF-beta/RUNX1 interaction disruption | AID 1477 | AlphaScreen CBFb-His/RUNX1-biotin binding, biochemical | 230,000 tested, under 10 active | Potency, µM (titrated, usually from 59.8 µM), for inactives: at the top dose activity, negative = inhibition, most hits filed as inhibitors | Q01196+Q13951; note: % of control where 0% means no effect
#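 Read-out: AlphaScreen. Format: His-CBF-beta with biotinylated RUNX1 (30 nM each) preincubated 20 min, compound 15 min, Ni-chelate plus streptavidin beads 90 min; room temperature throughout.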
# ALDH1A1 block: ALDH1A1 (human) enzyme inhibition; P00352; Purified ALDH1A1, NADH fluorescence, propionaldehyde substrate; Potency, µM (top dose mostly 75.3 µM), without a hit: at the top dose activity, negative = inhibition, usual class: inhibitors; hit rate 7.3% among 220,000; AID 1030; active = well fitted inhibition curve with a large enough effect, not every such curve was filed as active; inconclusive = small, poorly fitted or top-dose-only effect, or another doubt; inactive = no such curve, though single readings can be large or run the other way;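 note: potency is the fitted concentration of half-maximal effect; plate controls were no enzyme wells and a reference inhibitor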
# Target sequence (P00352 whole entry, looked up): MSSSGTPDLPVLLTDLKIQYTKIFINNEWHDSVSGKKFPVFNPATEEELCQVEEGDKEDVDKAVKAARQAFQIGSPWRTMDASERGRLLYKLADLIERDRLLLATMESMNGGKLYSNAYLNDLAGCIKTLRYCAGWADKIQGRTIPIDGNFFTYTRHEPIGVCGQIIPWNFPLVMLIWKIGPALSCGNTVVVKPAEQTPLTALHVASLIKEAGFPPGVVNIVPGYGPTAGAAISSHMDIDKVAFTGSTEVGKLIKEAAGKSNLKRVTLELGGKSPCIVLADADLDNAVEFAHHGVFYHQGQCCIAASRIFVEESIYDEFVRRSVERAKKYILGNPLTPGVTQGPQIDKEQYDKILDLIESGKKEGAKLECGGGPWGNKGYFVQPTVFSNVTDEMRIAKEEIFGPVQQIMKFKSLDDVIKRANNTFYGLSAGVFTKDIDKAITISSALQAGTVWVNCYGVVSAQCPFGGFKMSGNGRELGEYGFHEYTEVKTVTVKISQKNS
# HttQ103 aggreg: mutant huntingtin aggregation inhibition; PC12 HttQ103-GFP aggregates, Acumen cytometry, 40 h; hit rate 1.1% among 220,000; AID 1688; Potency, µM (titrated, usually from 46.1 µM), without a hit: at the highest dose activity change, negative = inhibition, most hits filed as inhibitors; note: potency is the fitted concentration of half-maximal effect; % is set by controls: 0 for no effect and ±100 for the full control effect; nearly all actives have a fitted effect of over 60% in size
#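 Inducible Q103 Huntingtin exon 1–GFP PC12 line, 1500 cells/well in phenol red free DMEM with 5% equine and 5% calf serum. Tebufenozide 100 nM induced expression; compounds titrated; aggregates quantified by cytometry.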
# An asterisk follows results filed as active; ? = inconclusive; nt = not tested or not shown; [ ] = another dose, or the depositor's remark. Unless noted, calls come from the whole dose curve; as a rule, active = well fitted curve in the direction sought with a large enough effect; inconclusive = small, poorly fitted or top-dose-only effect, or another doubt; inactive = no such curve, though single readings can be large; an effect the other way counts as inactive or inconclusive.
SMILES,PNC inhibitor,HTT ATP protect,HPGD block,CBFb-RUNX1 inh,ALDH1A1 block,HttQ103 aggreg
COc1ccc(NC(=S)N(CCCN2CCOCC2)Cc2cn(C)c3ccccc23)cc1,?,-41.0%[10 µM],-14.6%,-7.8%,0.562µM*,?
CCCCOC(=O)Cn1c(=O)c2c(nc3n2CCCCN3c2ccc(C)cc2)n(C)c1=O,-126.9*,13.5%[0.074 µM],-15.2%,3.6%,?,2.9%
COc1coc(C(O)C[N+](=O)[O-])cc1=O (configuration not stated),51.9,nt,-14.5%,1.8%,?,-21.9%
CN(C(=O)CSc1nc2ccc(Br)cc2c(=O)n1Cc1ccco1)C1CCS(=O)(=O)C1 (configuration not stated),nt,6.5%[10 µM],nt,2.9%,12.6µM*,0.9%[9.22 µM]
CCOC(=O)N1CCN(C(=O)CSc2nc3c(cnn3-c3ccccc3)c(=O)[nH]2)CC1,-0.8,-41.1%,-27.3%,-0.7%,11.2µM*,17.3%
O=C(Cl)CCCCCCCC(=O)Cl,nt,nt,nt,2.8%,nt,nt
COc1cccc(C(=O)Nc2ccc(C3CC3(Cl)Cl)cc2)c1 (configuration not stated),nt,-117.1%,nt,16.4%,11.2µM*,-1.1%[9.22 µM]
COc1ccc(C2CC(=O)C(C=NCCCN3CCOCC3)=C(O)C2)cc1 (configuration not stated),29.9,5.6%[1.9 µM],-11.4%,12.7%,-13.7%,7.6%
Cc1c(C(=O)N(Cc2ccc(N(C)C)cc2)C2CCS(=O)(=O)C2)oc2ccccc12 (configuration not stated),nt,11.6%[10 µM],nt,?,nt,-2.1%[9.22 µM]
Cc1ccc(S(=O)(=O)NCCCCCC(=O)Nc2c(C)n(C)n(-c3ccccc3)c2=O)cc1,nt,-12.8%,nt,-2.7%,12.6µM*,13.7%
COc1ccc(Br)cc1C(=O)Nc1cccc(-c2nnc(-c3ccco3)o2)c1,nt,-11.6%[0.074 µM],nt,nt,nt,nt
N#C/C(=C\NC(=S)c1ccncc1)c1nc2ccccc2s1,nt,-7.2%[10 µM],-17.3%,nt,?,nt
CCCCc1ccc(NC(=O)CC(C)=O)cc1,-126.9*,-22.3%,-5.2%,9.6%,-4.7%,-5.9%
COc1ccccc1C1=NOC(CN2C(=O)c3ccccc3S2(=O)=O)C1 (configuration not stated),nt,-10.9%[10 µM],nt,2.3%,nt,-9.8%[9.22 µM]
Cc1cc(NS(=O)(=O)N(C)C)ccc1C(C)C,20.9,6.3%,15.8µM*,1.3%,?,-9.9%
O=S1(=O)CC/C(=N\Nc2ccccc2)c2ccsc21,nt,-36.8%[1.9 µM],nt,-10.0%,25.1µM*,1.4%[9.22 µM]
O=[N+]([O-])c1cc2c(cc1C=Nc1ccccc1)OCO2,-0.8,5.5%,-13.8%,-4.5%,?,-17.8%
CCn1c(CNc2ccc(C)cc2)nnc1SCC(N)=O,-5.9,6.6%[10 µM],-10.9%,7.0%,2.3%,-5.0%
O=C(NC(=S)Nc1ccc2c(c1)C(=O)c1ccccc1C2=O)c1ccc(F)cc1,21.7,-51.3%[10 µM],-14.9%,-0.2%,11.2µM*,?
O=C(CSc1nnc(-c2ccc(O)cc2)o1)Nc1ccc2c(c1)OCCO2,?,-76.0%,-3.6%,1.5%,-0.4%,-1.1%
COc1ccc(NC(=O)N2CC3(CCN(C(=O)c4ccco4)CC3)C2)cc1,nt,-4.2%,-3.9%,nt,15.8µM*,nt
CCn1nc([N+](=O)[O-])c(C(C#N)c2nc3ccccc3n2C)c(Cl)c1=O (configuration not stated),?,11.1%[10 µM],-9.1%,-16.2%,10.7%,9.7%
COC(=O)c1c(-c2ccco2)csc1NC(=O)C1CC=CCC1C(=O)O (configuration not stated),-29.4,-16.2%,nt,3.7%,12.6µM*,6.8%
O=[N+]([O-])c1cccc(CN2C(COCc3ccccc3)CCC=CS2(=O)=O)c1 (configuration not stated),nt,nt,nt,-10.7%,nt,nt
O=C(NC1CCCCC1NC(=O)c1ccco1)c1ccco1 (configuration not stated),-84.9*,-3.6%[10 µM],-9.1%,6.4%,17.4%,-14.1%
SMILES,PNC inhibitor,HTT ATP protect,HPGD block,CBFb-RUNX1 inh,ALDH1A1 block,HttQ103 aggreg
CC(C(=O)Nc1cccnc1)N1C(=O)C2C3C=CC(C3)C2C1=O (configuration not stated),-1.0,-7.1%,-16.1%,5.6%,20µM*,16.3%
CC(C)(C)c1ccc(Cn2ccc(-c3ccc4c(c3)OCO4)n2)cc1,-6.8,-18.2%,-19.4%,-6.2%,3.98µM*,?
CN1C(=O)CC(N2CCC(C(N)=O)(N3CCCCC3)CC2)C1=O (configuration not stated),-10.6,2.3%[0.074 µM],-6.6%,5.5%,7.7%,10.7%
CCOC(=O)c1c(NC(=O)C2CCCO2)sc2c1CCC2 (configuration not stated),?,-9.0%,-19.1%,9.6%,22.4µM*,-9.4%
O=C(NCCO)c1ccc(CSc2nc3ccccc3[nH]2)cc1,-25.5,17.4%[10 µM],25.1µM*,18.4%,0.8%,11.3%
CCN(C(=O)Cc1c(C(=O)O)[nH]c2ccccc12)c1ccc(OC)cc1,nt,-2.2%[10 µM],nt,-4.7%,?,12.0%
Cc1ccc(N2C(=O)NC(NC(=O)C3CC3)(C(F)(F)F)C2=O)cc1 (configuration not stated),-100.2*,nt,-12.7%,6.6%,9.4%,12.3%
O=C(CN1C(=O)CCC1=O)c1ccc(-c2ccccc2)cc1,-81.6*,24.4%[10 µM],-27.9%,8.4%,3.4%,3.6%
O=C(NC(=S)N1CCN(c2ccc([N+](=O)[O-])cc2)CC1)c1ccc(F)cc1,?,nt,-26.5%,2.6%,7.08µM*,1.8%
CCSc1nc(N)c(C#N)c(-c2ccccc2Cl)c1C#N,30.9,4.7%,?,8.1%,?,-9.3%
COC(=O)C1=C(C)Nc2nnnn2C1c1cc(OC)ccc1OC (configuration not stated),?,-3.1%[10 µM],nt,-0.4%,2.5%,1.7%
CCc1cccc(C)c1NC(=O)CN(C)Cc1ccccc1F,25.0,5.2%[0.074 µM],-10.4%,3.4%,2.8%,12.0%
O=C(N/N=C/c1ccc(N2CCCCC2)o1)C(O)(c1ccccc1)c1ccccc1,?,20.2%[10 µM],31.6µM*,-17.6%,?,?
O=C(/C(=C/c1ccc(Cl)cc1)c1nc2ccccc2[nH]1)c1ccccc1,?,-71.1%,-20.6%,-0.7%,?,5.01µM*
C[C@H](N)CCCC(C)(C)O,nt,?,-6.7%,6.2%[21.7 µM],7.7%[20.9 µM],nt
O=Cc1ccc(N2CCCC2)o1,nt,21.2%,nt,5.8%,-10.7%,-5.9%
N#Cc1ccc(CN2CC3(CCN(C(=O)c4csnn4)CC3)C2)cc1,nt,-1.0%,-7.3%,nt,10.5%,nt

# From PubChem
